Compounds without any hit were thinned out: in the full panel of roughly 79,000, 15% have a hit. Active and inactive are the calls of the source. Rule as the data show it: active = growth inhibition above about 70%; inactive = the rest.
Tests used:
[1] = NCI Yeast Anticancer Drug Screen. Data for the rad50 strain (AID 155);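 also: 0% = growth of vehicle-only cultures of the same strain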; settings: S. cerevisiae rad50 strain growth inhibition; at 50.0 µM; active compounds read high
Summary of the method: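 A DNA repair-deficient yeast mutant serves as the test organism; compound-induced growth inhibition is calculated against vehicle-treated cells.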

[2] = NCI Yeast Anticancer Drug Screen. Data for the mec2-1 strain (AID 157); settings: S. cerevisiae mec2-1 strain, at 50.0 µM, active compounds read high
Summary of the method: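 Each compound was tested on mec2-1 yeast, a strain altered in DNA damage repair or cell cycle control. Growth inhibition is reported relative to vehicle.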

[3] = NCI Yeast Anticancer Drug Screen. Data for the sgs1 mgt1 strain (AID 161);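 also: 0% = growth of cultures given vehicle only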; settings: S. cerevisiae sgs1 mgt1 strain, at 50.0 µM, active compounds read high
Summary of the method: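 Mutant yeast exposed to compound; growth scored against vehicle-only wells.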

[4] = NCI Yeast Anticancer Drug Screen. Data for the cln2 rad14 strain (AID 165);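 also: 0% = growth equal to vehicle treated cultures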; settings: S. cerevisiae cln2 rad14 strain, at 50.0 µM, active compounds read high
Summary of the method: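 Test compounds were added to cln2 rad14 yeast cultures; inhibition of growth was then determined by comparison with vehicle treatment.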

[5] = NCI Yeast Anticancer Drug Screen. Data for the bub3 strain (AID 167); settings: S. cerevisiae bub3 mutant strain, at 50.0 µM, active compounds read high
Summary of the method: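 Inhibition values come from growth of compound-treated mutant yeast normalised to vehicle-treated controls.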

[6] = NCI Yeast Anticancer Drug Screen. Data for the mlh1 rad18 strain (AID 175); settings: S. cerevisiae mlh1 rad18 strain growth inhibition; at 50.0 µM; active compounds read high
Summary of the method: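 Inhibition values reflect reduced growth of mutant yeast versus vehicle-treated controls following compound exposure; the mutations affect DNA damage repair.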

Measured: growth inhibition

N/C(=N\OC(=O)Nc1ccc(CSc2ccc(Cl)cc2)o1)c1ccccn1
inactive: [1] 2.9% | [2] -22.8% | [3] -14.1% | [4] 10.8% | [5] -16.9% | [6] -31.6%

c1ccc2c3c(ccc2c1)OCCOCCOc1ccc2ccccc2c1-3
inactive: [4] 8.5%
active: [1] 76.7% | [2] 84.8% | [3] 76.5% | [5] 91.9% | [6] 86%

COc1ccc(NC(=O)C(=O)Cc2nc3ccc([N+](=O)[O-])cc3[nH]c2=O)c(OC)c1
inactive: [1] 9.85% | [2] 14.7% | [3] -3.7% | [4] 3.95% | [5] 6.15% | [6] 22.6%

CCOC(=O)c1nc(N)c2c(CC#N)nn(C)c2n1
inactive: [1] 2.35% | [2] -15.4% | [3] 8.3% | [4] -9.75% | [5] 9.95% | [6] -16.4%

Cc1ccc(-c2c(C#N)c(-c3ccc([N+](=O)[O-])cc3)c(C#N)c(=O)n2NS(=O)(=O)c2ccccc2)cc1
inactive: [1] 23.1% | [2] 16.8% | [3] 24.5% | [4] 27.4% | [5] 14.6% | [6] 0.8%

c1ccc(C2=Nc3ccccc3N=C3CCCC32)cc1 (stereo unspecified)
inactive: [1] 45.2% | [2] 22.6% | [3] 3.3% | [4] 10.6% | [5] 21.4% | [6] 58.7%

NC(N)=N/N=C(/c1nc2ccc([N+](=O)[O-])cc2[nH]c1=O)C(O)c1ccco1 (stereo unspecified)
inactive: [1] 10.1% | [2] -25% | [3] 0.25% | [4] 5.95% | [5] -15.3% | [6] 1.7%

CNC(=O)C1CCC(CC2CCCCC2)CC1 (stereo unspecified)
active: [3] 77.1%
inactive: [1] 45.4% | [2] 49.5% | [4] 11.2% | [5] 42.8% | [6] 38.5%

C/C(C/C(C)=N/O)=N/O
inactive: [1] -8.6% | [2] -5.85% | [3] 2.8% | [4] 0.45% | [5] -2.55% | [6] 17.7%

COc1cccc2c1CCC1(O)OC(=O)CC21 (stereo unspecified)
inactive: [1] -17.4% | [2] 5.15% | [3] -20.5% | [4] 2.1% | [5] -6.5% | [6] -15.1%

Cn1ncnc1CCc1ccccc1
inactive: [1] -10.3% | [2] -3.9% | [3] -40.5% | [4] -4.55% | [5] -14% | [6] -21.1%

COc1cc(C(=O)C/C(CCCC(=O)Nc2ccccc2[N+](=O)[O-])=N/NC(=O)c2cc3ccccc3cc2O)ccc1O
inactive: [1] 12.9% | [2] 28.1% | [3] -9.75% | [4] 23.3% | [5] 1.4% | [6] 7.85%

Nc1ncnc2c1sc(=S)n2-c1ccccc1
inactive: [1] -5.3% | [2] 4.55% | [3] 13% | [4] -1% | [5] -12.7% | [6] -10.9%

COc1ccc(OC)c(C(C)=O)c1
inactive: [1] -59% | [2] -66% | [3] -94% | [4] 1.75% | [5] -34.2% | [6] -29.4%

CNc1ccc(OC)cc1
inactive: [1] -4.9% | [2] -0.9% | [3] -13.4% | [4] -1% | [5] 7.35% | [6] 3.25%

O=C(O)c1cc(/C=C/c2cc(O)ccc2O)ccc1O
inactive: [1] -14.7% | [2] -21.8% | [3] -24.8% | [4] -2.05% | [5] -33.4% | [6] -39.6%

O=C(c1ccccc1)c1ccc(C(=O)c2ccccc2)cc1
inactive: [1] -0.35% | [2] -1.85% | [3] -19.2% | [4] -6.15% | [5] -9.35% | [6] -19.3%

COc1cc(C(=O)NC(CCN)(c2ccccc2)c2ccccc2)cc(OC)c1OC
inactive: [1] -2.55% | [2] 30.4% | [3] 14.4% | [4] 10.4% | [5] 43.2% | [6] 29.8%

O=CCS
inactive: [1] -0.2% | [2] 4.85% | [3] -5.6% | [4] -38% | [5] -31.2% | [6] 7.15%

Cc1cc2nc(NN)[nH]c2cc1C
inactive: [1] 5.15% | [2] 7.15% | [3] -17.5% | [4] -10% | [5] -26.4% | [6] 22.1%

O=C(c1ccco1)N(C(=S)N1CCN(c2ccccc2)CC1)c1ccccc1
inactive: [1] -79.7% | [2] -24.4% | [3] -35.5% | [4] -4.4% | [5] -18.1% | [6] -35.2%

CC1=CC(=C(C#N)C#N)c2ccccc2N1C
inactive: [1] 1.1% | [2] 4.35% | [3] -8.8% | [4] 3.75% | [5] 14.6% | [6] 1.85%

CN(/N=C\c1ccccc1)C(c1ccccc1)N(C)/N=C/c1ccccc1 (stereo unspecified)
inactive: [1] -6.45% | [2] -8.3% | [3] 15.2% | [4] -11.7% | [5] -17.3% | [6] -2.8%

O=C1CC(=O)C(C(=O)c2ccccc2)N1 (stereo unspecified)
inactive: [1] 18.3% | [2] 8.55% | [3] 5.3% | [4] 1.8% | [5] 7.8% | [6] -2.45%

S=C(Cl)Sc1ccc(-c2ccc(SC(=S)Cl)cc2)cc1
inactive: [1] 2.7% | [2] -2.5% | [3] -10.4% | [4] -5.6% | [5] 6.1% | [6] -7.9%

CN(C)CCn1c(CO)nc2c1c(=O)n(C)c(=O)n2C
inactive: [1] -9.95% | [2] 12.2% | [3] -21.4% | [4] -15.2% | [5] 0.1% | [6] -5.6%

CC(=O)OCCSSCCOC(C)=O
inactive: [1] -4.9% | [2] -26.4% | [3] 13% | [4] 6.55% | [5] -1.9% | [6] -3.75%

NCCn1ccnc1
inactive: [1] 13.3% | [2] 1.7% | [3] -1.75% | [4] -19.8% | [5] -3.15% | [6] 1.4%

O=C1c2ccccc2-c2ccc(-n3c(=O)c4ccccc4c4ccccc4c3=O)cc21
inactive: [1] 28.6% | [2] -1.7% | [3] 29.8% | [4] 16.1% | [5] 8.35% | [6] 25.4%

O=C(O)CCc1ccc(O)c(O)c1
inactive: [1] 19.6% | [2] 2.5% | [3] 11.8% | [4] 13.3% | [5] 2.8% | [6] -21.8%

N#Cc1ccc(Nc2cnc3ccc(N)cc3n2)cc1
inactive: [1] -41.2% | [2] -37.6% | [3] -43.8% | [4] -25.4% | [5] -25.4% | [6] -54.1%

ONc1ccccc1
inactive: [1] 15.3% | [2] 6.1% | [3] 11.8% | [4] 16.7% | [5] 28.1% | [6] 16.6%

CCc1nc2c([nH]1)C(=O)c1ccccc1C2=O
inactive: [1] 68.1% | [2] 19.2% | [3] 44.2% | [4] 9.25% | [5] 18.7% | [6] 42%

CCC(=O)C(CC)Cc1ccc(OC)c(OC)c1 (stereo unspecified)
inactive: [1] 1.4% | [2] -15.9% | [3] -11.8% | [4] -5.55% | [5] 6.55% | [6] 2.25%

O=C(Cc1ccccc1)NS(=O)(=O)c1ccccc1
inactive: [1] 5.15% | [2] -5.8% | [3] -12.3% | [4] 9.15% | [5] -3.95% | [6] 4.2%

O=C1CC2C(=O)N(Cc3ccccc3)C1C(S(=O)(=O)c1ccccc1)C2S(=O)(=O)c1ccccc1 (stereo unspecified)
inactive: [1] 10.4% | [2] 9.4% | [3] 2.75% | [4] 26.9% | [5] -8.7% | [6] 23.9%

CCCCCCCCCCCCC/C=C/CC(CC(=O)Nc1ccc(-n2c(=O)cc(C)n2C)cc1)C(=O)O (stereo unspecified)
inactive: [1] 3.75% | [2] -24.1% | [3] 13.1% | [4] 21.2% | [5] 20.6% | [6] 5.65%

O=C1NN=C(C(O)c2ccccc2)C1(O)c1ccccc1 (stereo unspecified)
inactive: [1] 8.3% | [2] -6.25% | [3] -0.65% | [4] 0.2% | [5] 2.5% | [6] 17.8%

COc1ccc2ccccc2c1C=O
inactive: [1] 33.5% | [2] 23% | [3] 40.1% | [4] -16.2% | [5] 5.45% | [6] 47.8%

CCNC(=S)NNC(=O)c1ccc(N=NN(C)C)cc1
inactive: [1] -5.15% | [2] 12.8% | [3] 10.3% | [4] -13.4% | [5] 14.8% | [6] 10.9%

Cc1c2oc3c(C)ccc(C(=O)NCc4cccnc4)c3nc-2c(C(=O)NCc2cccnc2)c(N)c1=O
inactive: [1] 42.6% | [2] -0.85% | [3] -6.85% | [4] 7.55% | [5] 2.6% | [6] 13.1%

Reference: PubChem BioAssay (NCI)
